POLH inh: qHTS for Inhibitors of Polymerase Eta | Potency, µM (titrated, usually from 114 µM), inactives show at the highest dose activity change, negative = inhibition, actives largely listed as inhibitors | AID 588591, 2011 | DNA polymerase eta (Homo sapiens), Q9Y253 | recombinant Pol eta, fluorescent DNA replication assay | actives 1.2% (n = 390,000); also: potency is read from the fitted curve at half-maximal effect; % is scaled to controls: 0 for no effect and ±100 for the full control effect
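Pol eta at 10 nM preincubated with compounds 15 min at room temperature; reaction started with fluorescent substrate (50 nM final) and read kinetically at 0 and 10 min.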
PI4K2A block: qHTS for small molecular inhibitors of PI4K2A; Phosphatidylinositol 4-kinase type 2-alpha (Homo sapiens), Q9BTU6; purified PI4K2A, ADP-Glo luminescence, 1 h; active compounds read low; activity change, negative = inhibition, % at 76.9 µM; actives 0.13% (n = 420,000); in the data active = activity change below about -50%; inconclusive = mostly about -30% to -49%;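 also: -100% = wells without enzyme as full effect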
Target sequence (Q9BTU6 whole entry, looked up): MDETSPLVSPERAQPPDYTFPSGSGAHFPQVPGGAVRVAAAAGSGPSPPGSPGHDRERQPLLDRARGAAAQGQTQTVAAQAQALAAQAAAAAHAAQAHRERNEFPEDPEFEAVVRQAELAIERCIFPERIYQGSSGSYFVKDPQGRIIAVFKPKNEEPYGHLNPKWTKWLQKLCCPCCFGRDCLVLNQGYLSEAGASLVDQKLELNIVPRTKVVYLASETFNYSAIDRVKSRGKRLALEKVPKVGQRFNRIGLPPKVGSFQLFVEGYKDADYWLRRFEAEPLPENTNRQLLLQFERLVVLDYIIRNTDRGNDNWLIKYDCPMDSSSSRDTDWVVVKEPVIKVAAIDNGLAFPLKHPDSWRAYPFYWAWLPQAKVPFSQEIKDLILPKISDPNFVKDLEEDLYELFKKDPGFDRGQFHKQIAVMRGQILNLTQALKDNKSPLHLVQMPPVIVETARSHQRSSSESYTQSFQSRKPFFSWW
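In this quantitative HTS, ADP production by PI4K2A was quantified luminescently after 1 h at ambient temperature; 100 microM adenosine served as plate-quality control.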
Pol iota inh: qHTS for Inhibitors of Polymerase Iota; Pol iota fluorescent replication assay, 10 min; Potency, µM (highest dose often 115 µM), for inactives: at the highest dose activity, negative = inhibition, hits mostly inhibitors; actives 1% (n = 390,000); AID 588590, 2011; also: potency is read from the fitted curve at half-maximal effect
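Fluorescent replication assay read twice, at 0 min and 10 min after adding 50 nM (final) substrate. Enzyme (10 nM) and compounds were first incubated 15 min at room temperature; enzyme-free buffer wells were negative controls.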
Pol kappa inh: qHTS for Inhibitors of Polymerase Kappa. DNA polymerase kappa (Homo sapiens), Q9UBT6. purified Pol kappa, fluorescent DNA synthesis assay, 10 min. Potency, µM (doses to about 107 µM), for the others: top-dose activity, negative = inhibition, hits mostly inhibitors. actives 0.53% (n = 400,000). AID 588579, 2011; also: potency is read from the fitted curve at half-maximal effect; % is scaled to controls: 0 for no effect and ±100 for the full control effect
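Inhibition of 10 nM Pol kappa is measured by a fluorescent read-out at 0 and 10 min following addition of 50 nM substrate (final), with a 15-min room-temperature compound preincubation.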
POLB inh: qHTS Assay for Inhibitors of DNA Polymerase Beta; AID 485314, 2010; Potency, µM (doses to about 114 µM), for the others: top-dose activity change, negative = inhibition, hits mostly inhibitors; actives 1.3% (n = 340,000); Pol beta primer extension/strand displacement, fluorescence kinetic; P06746; also: potency is read from the fitted curve at half-maximal effect; % is scaled to controls: 0 for no effect and ±100 for the full control effect
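Reaction started by 50 nM substrate onto compound-treated Pol beta (10 nM, 15 min preincubation, room temperature); plates read at 0 min and 10 min. Normalized concentration-effect data fitted by four-parameter Hill equation.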
PI5P4Ka inh: qHTS for Inhibitors of phosphatidylinositol 5-phosphate 4-kinase (PI5P4K) | Phosphatidylinositol 5-phosphate 4-kinase type-2 alpha (Homo sapiens), P48426 | PI5P4Kalpha enzyme, ADP-Glo luminescence, 60 min; active compounds read low | max response, % | actives 1.2% (n = 330,000); active = max response of -50% or lower; inconclusive = between -30% and -50%; inactive = -30% or higher; also: value at the top dose of about 77 µM; % is scaled to controls: 0 for no effect and ±100 for the full control effect
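Human PI5P4Kalpha with substrate in 0.038 M HEPES pH 7.4, 0.28 mM EGTA, 0.1% CHAPS, 5% DMSO; reaction started with 5 microM ATP (final), 60 min at room temperature. ADP formed read by ADP-Glo luminescence.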
* hit, by the source's call; u = inconclusive; x = no result given; [ ] = remark or other dose. In the library only some 2.8% were active in any assay of this set; here they are far more common. Unless noted, calls follow the shape of the dose curve; as a rule, active = well fitted inhibition curve with a large enough effect; inconclusive = small, poorly fitted or top-dose-only effect, or another doubt; inactive = no such curve, though single readings can be large or run the other way.

SMILES	POLH inh	PI4K2A block	Pol iota inh	Pol kappa inh	POLB inh	PI5P4Ka inh
COc1ccc(Cl)c(Cn2cnc3c(cnn3C(C)(C)C)c2=O)c1F	x	x	5.9%	8.5%	x	x
COc1cccc(/C(O)=C/c2nc3ccc(C(=O)NCCc4ccc(Cl)cc4)cc3[nH]c2=O)c1	-8.4%	-0.4	-3.2%	-16.4%	-0.1%	-92.9*
CC1=NN(c2ccc([N+](=O)[O-])cc2)C(=O)C1	10.2%	-29.4	77.9%	-11.5%	x	-14.5
CCN(CC)C(=O)COC(=O)c1cc(-c2ccc(OC)cc2)nc2ccccc12	-0.4%	1.0	-4.3%	-14.1%	25.5%	x
COc1cc2nc(N3CCCN(C)CC3)nc(N)c2cc1OC	x	x	-13.3%	-29.8%	x	x
Cc1ccc(-c2nc3s/c(=C\c4ccco4)c(=O)n3n2)cc1	89.1µM*	3.3	25.1µM*	-42.2%	28.2µM*	x
CCOC(=O)C1CCN(C(=O)CCS(=O)(=O)c2ccc3c(c2)CCN3C(=O)CC)CC1	-7.7%	-3.5	11.9%	-16.3%	-10.5%	4.9
CC1CCCCC12NC(=O)N(Cc1cc(=O)n3ccsc3n1)C2=O (stereo not drawn)	-3.8%	-3.8	79.4µM*	-13.0%	u	-16.6
NC(=O)[C@@H]1CCCCNc2c(I)cc([N+](=O)[O-])cc2C(=O)N[C@@H](CCC(=O)O)C(=O)N[C@@H](CO)C(=O)N1	6.31µM*	-6.6	17.8µM*	50.1µM*	0.1%	-25.0
Nc1cccnc1Sc1ccc(Cl)cc1	-11.3%	6.1	4.5%	0.7%	-1.6%	0.1
CCCc1cnc2c(c1SCc1ccc(C(F)(F)F)cc1)c(=O)n(C)c(=O)n2C	-17.4%	2.6	9.5%	-2.5%[60.1 µM]	-26.4%	x
O=c1cc(CSc2nnnn2-c2ccccc2)nc(Nc2ccc(F)cc2)[nH]1	u	-0.2	44.7µM*	u	44.7µM*	-1.9
O=C(NNC(=O)c1ccc(-c2ccccc2)cc1)Nc1ccc(F)cc1F	-12.7%	1.7	1.3%	-4.1%	25.1µM*	-0.5
S=C1NCN(Cc2ccco2)CN1	-5.5%	-6.1	-14.2%[58.9 µM]	-6.7%	16.0%	3.4
CCOc1cccc(/C(O)=C2/C(=O)C(=O)N(Cc3cccnc3)C2c2ccco2)c1 (stereo not drawn)	0.1%	-0.8	-1.5%	-17.4%	12.1%	x
COc1ccc(CCN2C(=O)CSCC2(C)C(=O)Nc2ccc3c(c2)OCCO3)cc1OC (stereo not drawn)	x	-8.3	x	x	x	4.7
COc1ccc(OC)c(CN2C(=O)CSCC2(C)C(=O)NCc2ccccc2)c1 (stereo not drawn)	x	-0.3	x	x	x	5.5
COc1cccc(C2CC(c3ccccc3)=NN2S(=O)(=O)c2ccc(C)cc2)c1OC (stereo not drawn)	u	0.4	-12.6%	-31.7%	50.1µM*	-3.4
COc1ccccc1-c1nc2c(c(SCC(=O)Nc3ccccc3F)n1)Cc1c(CO)cnc(C)c1O2	-0.9%	-4.7	4.0%	-10.1%	79.4µM*	x
O=C(N/N=C/c1ccc(Cl)c([N+](=O)[O-])c1)c1ccc2nc[nH]c2c1	u	6.1	-2.9%	-14.7%	39.8µM*	-16.1
CC(=O)C1(O)Cc2c(O)c3c(c(O)c2C(OC2CC(N)C(O)C(C)O2)C1)C(=O)c1c(O)cccc1C3=O (stereo not drawn)	x	x	u	7.08µM*	x	x
CC[C@H](C)C1NC(=O)[C@H](CC(=O)O)NC(=O)c2cc([N+](=O)[O-])cc(I)c2NCCC(C(N)=O)NC1=O (stereo partly drawn)	25.1µM*	-1.2	u	79.4µM*	0.9%	-7.5
COc1cc(/C=N\Nc2nncn2N)ccc1OC(C)=O	-10.3%	u	7.08µM*	-27.0%	16.9%	-4.6
Cc1cc(C(F)F)n2nc(C(=O)Nc3sc4c(c3C#N)CCC4)nc2n1	22.4µM*	-3.8	50.1µM*	u	u	-5.1
CSc1nc(NCCOCCO)c2sc3nc(-c4ccco4)c4c(c3c2n1)CCC4	-12.8%	-9.5	11.8%	-1.0%	3.55µM*	-9.6
SMILES	POLH inh	PI4K2A block	Pol iota inh	Pol kappa inh	POLB inh	PI5P4Ka inh
COc1ccccc1C(=O)NC1CCCCN(Cc2ccc(C)cc2)C1=O (stereo not drawn)	x	3.8	x	x	x	x
N#Cc1c(Nc2cccc(F)c2)sc2c(O)cc(=O)[nH]c12	-25.6%	-3.8	u	-6.4%	u	-75.7*
COC(=O)c1ccc(OC(=O)c2cccnc2SC)cc1	-4.1%	0.6	30.0%	-4.8%	14.7%	1.0
O=C(NCc1ccccc1)c1ccc2c(=O)n(CCCN3CCCC3=O)c(=S)[nH]c2c1	3.3%	-1.5	14.3%	7.5%	0.1%	-14.4
COc1cc2c(cc1OC)C(COc1ccc3c(C)cc(=O)oc3c1)N(C(=O)c1cccc(OC)c1OC)CC2 (stereo not drawn)	-14.2%	-1.5	29.0%	7.1%	32.3%	x
O=C(NC1CCCC1)c1c[nH]c2ccc(S(=O)(=O)Nc3cccc(C(F)(F)F)c3)cc2c1=O	u	-6.3	u	-20.1%	u	x
C=C(CC)C(=O)c1ccc(OCC(=O)O)c(Cl)c1Cl	79.4µM*	-13.4	10µM*	-7.1%	0.6%	-19.2
O=C(COc1ccccc1)NCC(=O)Nc1ccc(S(=O)(=O)NCc2ccco2)cc1	u	1.5	18.2%	-9.9%	4.9%	u
O=C(O)c1ccccc1N=Nc1c(O)[nH]c2ccc([N+](=O)[O-])cc12	22.4µM*	0.7	u	-42.5%	50.1µM*	-26.1
Cc1nonc1C(=O)N/N=C/c1ccncc1	-21.7%	-4.4	51.1%	-13.5%	17.3%	0.6
O=C(CSc1ccccc1Cl)NC1CCCc2ccccc21 (stereo not drawn)	-6.9%	-0.7	94.6%	-14.0%	12.6µM*	u
Cc1noc(-c2ccc(N3CCCCC3C)c([N+](=O)[O-])c2)n1 (stereo not drawn)	-18.5%	-7.8	-11.9%	-11.6%	39.8µM*	x
CCN(CC)S(=O)(=O)c1cc(C(=O)O)c(Cl)cc1Cl	-12.4%	0.7	-10.2%	-12.3%	-6.2%	-6.3
CC(C)CCOc1ccc(C(=O)Nc2sc3c(c2C#N)CCCCC3)cc1	8.2%	-4.3	-82.9%	89.1µM*	6.8%	x
C/C(N)=C(/C#N)C(=O)CSc1nnc(Nc2cccc(C)c2C)s1	-4.3%	-9.1	u	-31.9%	-40.2%	-24.1
O=C(O)Cc1ccc(NC(=O)C2CC=CCC2C(=O)O)cc1 (stereo not drawn)	x	x	x	x	22.4µM*	x
